PKM2 activator: PKM2 (human) enzyme activation; purified PKM2, Kinase-Glo ATP luminescence, activation; response scale: 0% is enzyme alone, no compound; Potency, µM (titrated, usually from 57.5 µM), usual class: activators; actives 0.34% (n = 260,000); note: nearly all actives have a fitted effect of over 55% in size
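ATP formation by purified human PK-M2, quantified via coupled luciferase luminescence after 1 h at room temperature with 0.1 mM ADP and 0.5 mM PEP final.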
IDH1 R132H inh: inhibitors of human mutant IDH1 R132H. O75874. IDH1-R132H enzyme, NADPH consumption, diaphorase/resazurin fluorescence. Potency, µM (titrated, usually from 76.6 µM), actives largely listed as inhibitors. actives 0.093% (n = 390,000). AID 602179; note: nearly all actives have a fitted effect of over 65% in size
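IDH1-R132H (0.5 ug/mL dispensed) in pH 7.5 Tris buffer was preincubated 30 min with compound, then given a substrate mix of 0.016 mM NADPH and 2 mM alpha-KG for 80 min at room temperature; remaining NADPH was read by diaphorase/resazurin fluorescence.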
TrxR1 substrate: is turned over as a substrate by rat TrxR1. actives 0.01% (n = 390,000). purified TrxR1 substrate turnover, NADPH consumption readout. O89049. AID 588456. Potency, µM (series often up to 114 µM); note: nearly all actives have a fitted effect of over 50% in size
Target sequence (O89049 whole entry, looked up): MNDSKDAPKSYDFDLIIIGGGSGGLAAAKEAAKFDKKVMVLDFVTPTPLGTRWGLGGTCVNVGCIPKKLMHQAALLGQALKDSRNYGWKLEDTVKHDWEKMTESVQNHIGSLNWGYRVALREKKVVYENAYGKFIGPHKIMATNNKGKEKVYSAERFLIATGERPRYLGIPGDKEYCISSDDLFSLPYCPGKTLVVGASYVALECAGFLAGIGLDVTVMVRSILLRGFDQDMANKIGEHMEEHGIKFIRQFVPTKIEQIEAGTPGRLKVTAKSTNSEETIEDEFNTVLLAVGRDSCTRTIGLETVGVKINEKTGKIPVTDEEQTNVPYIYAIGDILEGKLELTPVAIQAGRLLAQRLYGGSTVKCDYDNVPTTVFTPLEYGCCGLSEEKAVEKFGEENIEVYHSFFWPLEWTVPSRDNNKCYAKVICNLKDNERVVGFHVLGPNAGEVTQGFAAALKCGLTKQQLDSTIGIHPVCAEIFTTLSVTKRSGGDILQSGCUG
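Rat TrxR1, dispensed at 90 nM, was prereduced with 400 uM NADPH (final) for 5 min at ~22 deg C, then incubated with compound 15 min before 400 uM selenite. A first-read NADPH fluorescence drop versus no-compound background flagged substrates.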
LDHA block: LDHA (human) enzyme inhibition; P00338; purified LDHA, NADH/diaphorase-resazurin fluorescence; stronger effect = lower value; activity change, % (values are at about 110 or 230 µM); actives 0.15% (n = 480,000); AID 1347041; in the data active = activity change below about -30%; inconclusive = mostly about -25% to -30%
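Human LDH5 (2 nM) was incubated with 0.06 mM NADH and 0.2 mM pyruvate for 5 min at room temperature in Tris pH 7.4. Remaining NADH was coupled through diaphorase/resazurin, and resorufin fluorescence was read at 0 and 20 min.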
GLS inhibitor: inhibitors of human glutaminase (GLS); AID 624170; GLS enzymatic activity, qHTS titration; actives 0.21% (n = 410,000); Potency, µM (doses to about 45.5 µM), usual class: inhibitors
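Glutamate formation by hKGA was monitored fluorometrically using coupled glutamate oxidase, HRP and Amplex Red. Substrate was added as 1 mM L-glutamine solution; incubation was 30 min at RT after an initial read.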
TrxR1 inh: inhibitors of rat thioredoxin reductase 1; actives 1% (n = 390,000); Potency, µM (titrated, usually from 114 µM), actives largely listed as inhibitors; recombinant rTrxR1, NADPH fluorescence consumption, selenite substrate; note: nearly all actives have a fitted effect of over 65% in size
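Rat TrxR1 (90 nM in the dispensed reagent) was pre-reduced with 400 uM NADPH for 5 min at room temperature, then incubated with compound for 15 min. After 400 uM selenite was added, NADPH fluorescence (Ex 340/Em 450 nm) was followed for 8 min.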
Each line names hits and unclear results; the compound was inactive in the other large screens. Only some compounds are listed: those with a hit (about 1.4% of all), similar ones and a draw of the others. Unless noted, calls come from the whole dose curve; as a rule, active = well fitted curve in the direction sought with a large enough effect; inconclusive = small, poorly fitted or top-dose-only effect, or another doubt; inactive = no such curve, though single readings can be large; an effect the other way counts as inactive or inconclusive.

CC(C(=O)Nc1ccc(F)c(F)c1)N1CCN(C)CC1 (stereo not given)	LDHA block -30.3 (no result: PKM2 activator)
CCC1CCc2c(sc(NC(=O)COCC(=O)O)c2C(=O)Nc2ccccc2C)C1 (stereo not given)	none (no result: PKM2 activator, IDH1 R132H inh, TrxR1 substrate, GLS inhibitor, TrxR1 inh)
Cn1c(CC(=O)Nc2cccc(C(F)(F)F)c2)nnc1SCC(=O)c1ccc(C#N)cc1	LDHA block -32 (no result: PKM2 activator, IDH1 R132H inh, TrxR1 substrate, GLS inhibitor, TrxR1 inh)
NS(=O)(=O)c1cc(C(=O)OCC(=O)Nc2ccc(Cl)cc2[N+](=O)[O-])ccc1Cl	none
O=c1cc(CO)oc(C(Nc2ccccn2)c2ccc(F)cc2)c1O (stereo not given)	TrxR1 inh 8.9µM
O=[N+]([O-])c1ccc(C(=S)N2CCN(c3ccc(F)cc3)CC2)cc1	GLS inhibitor 15.8µM
O=C(O)CCC(=O)NNc1nc2ccccc2nc1-c1ccccc1	GLS inhibitor 11µM
Clc1cccc[n+]1CCc1ccccc1	TrxR1 inh 45µM (no result: PKM2 activator, IDH1 R132H inh, LDHA block, GLS inhibitor)
CC(C)Cn1c(SCC(=O)Nc2cccnc2Cl)nnc1-c1ccco1	TrxR1 inh 50.1µM (no result: PKM2 activator)
O=C(Nc1cc([N+](=O)[O-])ccc1O)c1cccc([N+](=O)[O-])c1	none
COc1ccc(NS(=O)(=O)c2cc(N)ccc2N2CCOCC2)cc1	none (no result: PKM2 activator)
CCCCNC(=O)CC1N=C2c3ccccc3N=C(SCC(=O)Nc3ccc(OC)cc3)N2C1=O (stereo not given)	GLS inhibitor inconclusive
O=C1CC(N2CCN(c3ccccn3)CC2)C(=O)N1CC(c1ccccc1)c1ccccc1 (stereo not given)	TrxR1 inh 25.1µM
CC(C)CN(C[C@@H](OP(=O)(O)O)[C@H](Cc1ccccc1)NC(=O)O[C@@H]1CCOC1)S(=O)(=O)c1ccc(N)cc1	GLS inhibitor 14.1µM (no result: PKM2 activator, IDH1 R132H inh, TrxR1 substrate, LDHA block, TrxR1 inh)
C#CCOCCOCCOCCNc1nc(N2CCN(C(=O)[C@H](CCCCN)n3cc(C(N)[C@H](C)CC)nn3)CC2)nc(N2CCN(C(=O)[C@H](CCC(=O)O)n3cc(C(N)[C@H](C)CC)nn3)CC2)n1 (stereo not given in full)	TrxR1 inh 56µM
Cc1ccc(CS(=O)(=O)c2ncc(Cl)c(C(=O)Nc3ccc(OC(F)F)cc3)n2)cc1	TrxR1 inh 28µM (no result: PKM2 activator)
O=C(c1ccccc1)C(CCC(CN1CCOCC1)C(=O)c1ccccc1)CN1CCOCC1 (stereo not given)	TrxR1 inh inconclusive
Cc1cnc(NC(=O)C(C)N2CCN(C)CC2)s1 (stereo not given)	LDHA block -30.6
Cc1ccc(-n2nc(-c3ccco3)cc2C(=O)O)cc1	GLS inhibitor 11.2µM, TrxR1 inh inconclusive
O=S(=O)(c1ccccc1)c1cc(O)ccc1O	GLS inhibitor inconclusive, TrxR1 inh inconclusive
N#C/C(=C/c1cccc(F)c1)C(=O)c1c[nH]c2cc(F)ccc12	none (no result: PKM2 activator, IDH1 R132H inh, TrxR1 substrate, GLS inhibitor, TrxR1 inh)
CC1CCN(Cc2nc(N)c3ccccc3n2)CC1	none (no result: PKM2 activator, IDH1 R132H inh, TrxR1 substrate, GLS inhibitor, TrxR1 inh)
CN(C)S(=O)(=O)c1cccc(C(=O)OCc2nc3ccccc3o2)c1	none (no result: PKM2 activator, IDH1 R132H inh, TrxR1 substrate, GLS inhibitor, TrxR1 inh)
COc1cccc(F)c1-c1nc(C)c(C(=O)Nc2ccc(NC(C)=O)cc2)s1	none (no result: PKM2 activator, IDH1 R132H inh, TrxR1 substrate, GLS inhibitor, TrxR1 inh)
O=C(CSc1nnc(-c2ccncc2)s1)Nc1ccccc1	PKM2 activator 4µM
CCN(Cc1ccc(Cl)s1)C(=O)c1cnccn1	none (no result: PKM2 activator, IDH1 R132H inh, TrxR1 substrate, GLS inhibitor, TrxR1 inh)
CC(=O)N(c1ccc(N(C(C)=O)S(=O)(=O)c2ccccc2)cc1)S(=O)(=O)c1ccccc1	LDHA block -65.7
COc1ccccc1N1C(=O)C2CC(C)=C(C)CC2C1=O (stereo not given)	none
Cc1cccc(NC(=O)Nc2nnc([C@@H]3C[C@H](O)[C@@H](CO)O3)s2)c1	none (no result: PKM2 activator, IDH1 R132H inh, TrxR1 substrate, TrxR1 inh)
O=C(Nc1ccccc1)NN(C(=O)CCl)c1ccccc1	TrxR1 inh 7.94µM
O=C(/C=C\c1ccco1)Nc1cc([N+](=O)[O-])ccc1F	TrxR1 inh inconclusive
CC(=O)N(c1ccc(N(C(C)=O)S(=O)(=O)c2cccs2)cc1)S(=O)(=O)c1cccs1	LDHA block -87.9
O=C(CC1SC(=O)N(c2ccccc2)C1=O)Nc1ccccc1 (stereo not given)	none
COc1cccc(-n2nnnc2S(C)(=O)=O)c1	TrxR1 inh 3.2µM
CCS(=O)(=O)N1CCN(Cc2ccccc2OC)CC1	LDHA block -31
Cc1cc(OC(=O)c2cccs2)cc(OC(=O)c2cccs2)c1	none (no result: PKM2 activator, IDH1 R132H inh, TrxR1 substrate, GLS inhibitor, TrxR1 inh)
COc1ccc(C2c3ccc(O)cc3Oc3ncn(Cc4ccco4)c(=N)c32)cc1 (stereo not given)	TrxR1 inh 50µM
CCC(=O)Nc1sc2c(c1C(=O)Nc1ccc(Br)cc1)CCCCC2	TrxR1 inh 56.2µM (no result: PKM2 activator)
O=C(c1cc(=O)c2ccccc2o1)N1CCCC1Cc1ccccc1 (stereo not given)	none (no result: PKM2 activator, IDH1 R132H inh, TrxR1 substrate, GLS inhibitor, TrxR1 inh)

High-throughput results deposited in PubChem BioAssay by National Center for Advancing Translational Sciences (NCATS).
